Rows were chosen to be rich in hits. Some 7.3% of all compounds tested hit in one or more screens of this group.
FMDV antiviral – High Throughput Screening for Foot and Mouth Disease Virus Antivirals; FMDV antiviral cell-based qHTS; Potency, µM (highest dose often 57.9 µM), inactives show top-dose activity change, negative = inhibition, most hits filed as inhibitors; actives 1.2% (n = 410,000); AID 1159524, 2015; calls by dose curve; tested in HEK293T cells; further: read-out not given here; potency means the concentration at half of the fitted maximal effect; nearly all actives have a fitted effect of over 45% in size
HCV inhibitor – qHTS Assay for Inhibitors of Hepatitis C Virus (HCV). Huh7.5.1 HCVcc-Cre infection, luciferase reporter, 44 h. Potency, µM (series often up to 41.8 µM), for the others: at the highest dose activity change, negative = inhibition, actives largely listed as inhibitors. actives 3.4% (n = 340,000). AID 651820, 2012; further: potency means the concentration at half of the fitted maximal effect
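Infectious HCVcc-Cre (~0.5 moi) was added to cells just after compound, with cells seeded 4 h earlier at 1,000 per well. Luciferase activity after 44 h culture reported infection; substrate was incubated 15 min at room temperature before reading.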
AmpC detergent – qHTS Inhibitors of AmpC Beta-Lactamase (assay with detergent) | AmpC hydrolysis of nitrocefin, absorbance 480 nm, 0.01% Triton | Potency, µM (top dose mostly 114 µM), without a hit: top-dose activity change, negative = inhibition, hits mostly inhibitors | actives 0.041% (n = 370,000) | AID 485294, 2010;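 further: potency means the concentration at half of the fitted maximal effect; 0% = no-compound wells and -100% = no-enzyme wells; nearly all actives have a fitted effect of over 25% in size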
Target sequence (P00811 whole entry, looked up): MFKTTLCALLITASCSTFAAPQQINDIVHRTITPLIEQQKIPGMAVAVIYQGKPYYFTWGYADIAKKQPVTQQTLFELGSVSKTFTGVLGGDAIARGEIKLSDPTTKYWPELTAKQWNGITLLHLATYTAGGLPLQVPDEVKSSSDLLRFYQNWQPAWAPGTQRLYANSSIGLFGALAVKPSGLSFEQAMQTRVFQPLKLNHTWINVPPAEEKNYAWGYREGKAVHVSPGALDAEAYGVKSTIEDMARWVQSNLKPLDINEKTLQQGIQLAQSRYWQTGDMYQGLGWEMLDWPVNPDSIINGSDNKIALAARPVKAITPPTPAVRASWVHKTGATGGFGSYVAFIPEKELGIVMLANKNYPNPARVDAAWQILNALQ
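AmpC (5.3 nM in the dispensed reagent) in 20 mM phosphate pH 7.0 with 0.01% (detergent screen) or 0.0001% Triton X-100 was preincubated with compounds for 15 min at room temperature. Nitrocefin was then added from an 800 uM solution, and hydrolysis was followed at 480 nm.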
AmpC no deterg – qHTS Inhibitors of AmpC Beta-Lactamase (assay without detergent). Potency, µM (top dose mostly 57.1 µM), for the others: top-dose activity change, negative = inhibition, hits mostly inhibitors. actives 0.52% (n = 330,000). AID 485341, 2010. P00811. AmpC nitrocefin hydrolysis, absorbance 480 nm, 0.0001% Triton;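 further: potency means the concentration at half of the fitted maximal effect; plate controls were no compound for no effect and no enzyme for full effect; nearly all actives have a fitted effect of over 20% in size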
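AmpC (5.3 nM in the dispensed reagent) in 20 mM phosphate pH 7.0 with 0.01% (detergent screen) or 0.0001% Triton X-100 was preincubated with compounds for 15 min at room temperature. Nitrocefin was then added from an 800 uM solution, and hydrolysis was followed at 480 nm.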
HCMV antiviral – qHTS Assay for inhibitors of the human cytomegalovirus (HCMV); HFF cells, HCMV-luciferase reporter, 72 h; stronger effect = lower value; activity change, negative = inhibition, % at 57.5 µM; actives 4.5% (n = 410,000); AID 1259415, 2018; in the data active means activity change below about -60%; inconclusive means no clear call, values can overlap the other calls; inactive means above about -39%
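Screen run at 2 compound doses on HFFs infected with reporter HCMV, MOI 1 PFU/cell. Luciferase activity from cell lysates at 72 h post infection gave inhibition relative to buffer-only and Salinomycin wells.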
The depositor's hits bear a star; ? = inconclusive; . = not tested or not shown; [ ] = remark or other dose. Unless noted, the call rests on the fitted dose curve; in most records, active means well fitted curve in the direction sought with a large enough effect; inconclusive means small, poorly fitted or top-dose-only effect, or another doubt; inactive means no such curve, though single readings can be large; an effect the other way counts as inactive or inconclusive. Unless noted, on the % scale 0 is the no-effect control and ±100 the full control effect.

SMILES | FMDV antiviral | HCV inhibitor | AmpC detergent | AmpC no deterg | HCMV antiviral
CN(C)CCCNC(=O)c1ccc(-c2nc(-c3ccc(Cl)cc3)cs2)cc1 | 37% | 10µM* | 1% | 120% | 34
CN(C)C(=O)N(CCCN1CCOCC1)Cc1cccc2ccccc12 | -3% | -10% | -6% | 69% | 49
O=C(NCc1cccs1)c1nn(-c2ccccc2)nc1CO | 0% | . | -3% | . | -3
COc1ccc(C(=O)Nc2ccc(C(=O)N3CCOCC3)cc2)cc1OC | 42% | 17% | -2% | -12% | 15
Cc1cc(NC(=O)c2cc([N+](=O)[O-])ccc2Cl)no1 | ? | 12% | -6% | -11% | -33
CCCCOC(=O)c1ccc(NC(=O)CC2NCCNC2=O)cc1 (stereo not given) | 17% | . | 0% | . | 30
O=C(c1ccncc1)N(c1ccc(N2CCOCC2)cc1)C(c1ccccc1)c1nc2ccccc2[nH]1 (stereo not given) | 15% | . | . | . | 52
COc1ccc(-c2nc3ccc(C)cn3c2Nc2ccc3c(c2)OCO3)cc1 | 17% | . | 5% | . | -106*
COC(=O)C1CCN(Cc2ccc3c(c2)CN(C(=O)c2cc(C4CC4)on2)CCO3)CC1 | -15% | . | . | . | .
Oc1ccc(Br)cc1/C=N/Nc1nc(N2CCCCC2)nc(N2CCOCC2)n1 | -18% | ? | 7% | -18% | ?
COc1ccc(Nc2nc(-c3sc(NC(C)=O)nc3C)cs2)cc1 | . | . | ? | 17% | .
COc1ccc(-c2c([C@H]3[C@H]4C=CC[C@@H](C)[C@@H]4C(=O)N3Cc3ccccc3)ccc3ccccc23)cc1 | ? | 7.1µM* | -4% | -7% | ?
CN1CCN(C2=Cc3cc(Cl)ccc3Sc3cc(F)ccc32)CC1 | ? | 7.1µM* | 12% | 180% | -9
Oc1ccc(CNc2ccccc2)c2cccnc12 | ? | ? | ? | -50% | .
COc1ccc(CCC(=O)Nc2ccc(C)c(S(=O)(=O)N(C)C)c2)cc1OC | 10µM* | ? | ? | -16% | -77*
COc1ccccc1NC(=S)Nc1cccc2cnccc12 | ? | 10µM* | ? | -19% | -79*
COc1ccccc1N(C)S(=O)(=O)c1ccc(C(=O)Nc2nccs2)cc1 | 0% | 11µM* | 0% | -31% | ?
Cc1ccc(-n2ncc3c2CCCC3NC(=O)c2ocnc2C)cc1C (stereo not given) | ? | ? | -8% | 109% | -89*
Cc1cc(NC(=O)CCl)nn1C | 35µM* | ? | -5% | -16% | ?
Cc1cc(-c2ccnc(-n3ncc(C(=O)N(C)Cc4nccs4)c3C)n2)c(C)s1 | 40% | . | . | . | .
O=C(O)c1ccc2c(c1)N(Cc1ccccc1)C(=O)c1ccccc1S2=O (stereo not given) | 0% | 2% | ? | -28% | 33
CCN(CC(=O)Nc1ccccc1-c1ccccc1)Cc1nc2ccccc2c(=O)[nH]1 | -7% | ? | -10% | 28% | 7
COc1ccc(C(CNC(=O)Cc2cc(OC)c(OC)c(OC)c2)N2CCCC2)cc1 (stereo not given) | 15% | -2% | 0% | -5% | 42
O=C(Cn1cc([N+](=O)[O-])ccc1=O)N1CCCc2ccccc21 | -21% | 9% | -12% | -8% | -28
COc1cc(/C=C/c2ccc3cccc(O)c3n2)cc(Br)c1OC | -27% | 11µM* | -2% | -23% | ?
SMILES | FMDV antiviral | HCV inhibitor | AmpC detergent | AmpC no deterg | HCMV antiviral
COc1cc(SC)ccc1C(=O)OCC(=O)N1CC(=O)Nc2ccccc21 | 17% | 10µM* | . | -4% | 7
O=S(=O)(NCCNc1ncc(C(F)(F)F)cc1Cl)C(F)(F)F | -6% | ? | -2% | -26% | -71*
COc1ccc2nc(NC(=O)Nc3cccc4ccccc34)sc2c1 | 35% | -27% | -7% | -28% | -76*
CCOc1ccc(Nc2c3ccccc3nc3ccccc23)cc1 | ? | 4µM* | -3% | -13% | -81*
CC(C)CNS(=O)(=O)c1ccc(CCC(=O)Nc2cc(Cl)ccc2Oc2ccccc2)cc1 | ? | ? | -9% | -22% | 28
CC(C)Oc1cccc(C(=O)Nc2ccccc2N2CCOCC2)c1 | 8% | ? | -1% | -7% | -18
CCCCN(C)C(=O)c1oc2ccc(S(=O)(=O)N3CCCCCC3)cc2c1C | 35µM* | . | 2% | 70% | ?
COc1ccc(-c2c(C)nn3c(C(F)(F)F)cc(-c4ccccc4)nc23)cc1 | 0% | . | 1% | . | -5
CC(=O)NCCNC(=O)c1cnn(-c2nccc(-c3cc(C)sc3C)n2)c1C | -8% | . | . | . | .
COc1ccc(C(=O)Nc2cccc(-c3nnc(-c4ccco4)o3)c2)cc1 | 35µM* | 13µM* | 2% | -11% | -17
NC(=O)c1oc2ccccc2c1NC(=O)c1ccc([N+](=O)[O-])o1 | -7% | ? | ? | -9% | -102*
COc1cccc(CNC(=O)CN2C(=O)CCSc3ccc(S(=O)(=O)N4CCCC4)cc32)c1 | -3% | -21% | -7% | 47% | -14
CC(=O)NCCc1ccc(S(=O)(=O)Nc2ccc(NC(=O)c3ccc(F)cc3)cc2)cc1 | 49% | 10µM* | 3% | -23% | 61
COc1ccc(NC(=O)C2CCN(c3cc(-c4ccccc4)nc4ncnn34)CC2)cc1OC | ? | -16% | -3% | -1% | -89*
Cc1ccc(NC(=O)COc2cccnc2[N+](=O)[O-])cc1S(=O)(=O)N1CCCCC1 | 40µM* | ? | ? | 3% | -35
COc1ccc(-c2cc(CCCC(=O)NCCc3cc(OC)ccc3OC)no2)cc1 | ? | 10µM* | 3% | 45% | -20
COc1ccc(-c2cc(CCCC(=O)N3CCN(c4ccc(OC)cc4)CC3)no2)cc1 | ? | 11µM* | -14% | 13% | -22
C[C@H](CCC(=O)NCCS(=O)(=O)O)C1CC[C@H]2C3CC[C@@H]4C[C@H](O)CC[C@]4(C)C3C[C@H](O)[C@]12C (stereo not given in full) | -4% | . | . | . | .
CCN(CC)S(=O)(=O)c1ccc(C)c(NC(=O)CNc2cccc(S(=O)(=O)N3CCCC3)c2)c1 | ? | 10µM* | 0% | -28% | ?
COc1ccccc1CCC(=O)N1CCOc2c(cc(-c3cnc4ccccc4c3)cc2OC)C1 | -9% | . | . | . | .
O=C(COc1ccc(Br)cc1)Nc1ccc(S(=O)(=O)Nc2ccccn2)cc1 | 42% | -10% | 2% | -3% | -70*
COc1ccc(NC(=O)CSc2ncc(-c3ccc(Cl)cc3)[nH]2)cc1OC | -18% | . | 5% | . | -21
O=C(NC1CCCC1)c1ccc(Cl)c(S(=O)(=O)N2CCCCC2)c1 | -13% | 35µM* | -13% | -25% | -40
Cc1nn(C(C)C(=O)NC2CCCCC2)c(=O)c2c1sc1ccccc12 (stereo not given) | -7% | . | 23% | . | -18

Bioassay records from PubChem.
